Calls of active or inactive are those of the source. Entries that show only a call come without a potency. Calls come from the whole dose curve.
biological target: Acetylcholinesterase (Homo sapiens) (UniProt P22303); assay: Acetylcholinesterase (AChE) small molecule antagonists: enzyme-based qHTS assay with human liver microsomes (AID 1347399); conditions: Potency: qHTS inhibition; outcome: qHTS inhibition; series mostly up to 115 µM; note: nearly all actives have a fitted effect of over 60% in size
Sequence (P22303 whole entry, looked up): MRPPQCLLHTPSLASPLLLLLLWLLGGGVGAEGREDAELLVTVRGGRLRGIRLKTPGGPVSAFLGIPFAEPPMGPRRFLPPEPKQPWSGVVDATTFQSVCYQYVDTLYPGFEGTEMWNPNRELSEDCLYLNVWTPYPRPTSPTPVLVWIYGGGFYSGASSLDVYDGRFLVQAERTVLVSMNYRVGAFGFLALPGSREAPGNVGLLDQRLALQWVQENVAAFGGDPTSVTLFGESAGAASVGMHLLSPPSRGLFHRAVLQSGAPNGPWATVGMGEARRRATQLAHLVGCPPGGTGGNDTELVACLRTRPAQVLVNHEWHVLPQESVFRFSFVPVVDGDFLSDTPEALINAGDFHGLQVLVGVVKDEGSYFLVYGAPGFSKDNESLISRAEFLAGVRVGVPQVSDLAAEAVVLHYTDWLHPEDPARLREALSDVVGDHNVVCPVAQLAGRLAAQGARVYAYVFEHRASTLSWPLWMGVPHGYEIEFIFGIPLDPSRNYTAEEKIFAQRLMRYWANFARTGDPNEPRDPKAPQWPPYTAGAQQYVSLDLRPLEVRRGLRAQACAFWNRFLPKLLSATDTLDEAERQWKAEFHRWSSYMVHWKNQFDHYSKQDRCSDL
Text: National Center for Advancing Translational Sciences [NCATS]
Division of Preclinical Innovation [DPI]
U.S. Environmental Protection Agency [EPA]
National Institutes of Environmental Health Sciences [NIEHS]
National Toxicology Program [NTP]
U.S. Food and Drug Administration [FDA]
Acetylcholinesterase (AChE) is the primary cholinesterase in the body that hydrolyzes a key neurotransmitter, acetylcholine. Inhibition of AChE activity can lead to neurotoxicity. The known inhibitors include organophosphorous pesticides (OP), chemical warfare agents, drugs, and various phytochemicals. Some compounds like OP compounds may need metabolic activation to be active AChE inhibitors. The cytochrome P450 (CYP) superfamily in the human microsomes is responsible for the metabolism of various endogenous and exogenous compounds.
An enzyme-based assay with the recombinant human AChE, human liver microsomes and Amplite Colormetric acetylcholinesterase assay kit (AAT Bioquest, Sunnyvale, CA) was used to evaluate compounds in the Tox21 10K library that need metabolic activation for AChE inhibition. The assay uses 5, 5-dithiobis-(2-nitrobenzoic acid) (DTNB) to quantify the thiocholine produced from the hydrolysis of acetylthiocholine by AChE.
Tox21 Assay Protocol Summary:
For the enzyme-based AChE assay with microsomes addition, a mixture of human AChE (50 mU/mL) and human liver microsomes (0.25 mg/mL, final concentration) in 3 uL/well was dispensed into black, clear-bottom 1536-well plates using a Multidrop Combi dispenser (Thermo Scientific, MA). Then, 23 nL of compound or DMSO (vehicle control) was transferred into the assay plates by a Pintool Station (Wako Automation, CA). Following compound addition, 1 uL of NADPH (0.25 mg/mL, final concentration) was transferred to the assay plate by a Flying Reagent Dispenser (Beckman Coulter, CA). The plates were incubated for 30 min at 37 C and 5% CO2, followed by the addition of 4 uL of colorimetric detection cocktail solution (DTNB, acetylthiocholine) into each well using a Flying Reagent Dispenser (Beckman Coulter, CA) and then 10 min incubation at room temperature.

SMILES	Potency
CC(O)CN1CCN(CC(=O)[O-])CCN(CC(=O)[O-])CCN(CC(=O)[O-])CC1.[Gd+3] (stereo not given)	inactive
C=C(C)C(=O)OCCCCOC(=O)C(=C)C	inactive
O=C1NC(=O)C(=O)C(=O)N1	inactive
CCCCCCCCn1sccc1=O	inactive
CCN(C(C)=O)c1cccc(-c2ccnc3c(C#N)cnn23)c1	inactive
O=C(O)C(F)(F)C(F)(F)C(F)(F)C(F)(F)C(F)(F)F	inactive
CCOC(=O)C1OC1(C)c1ccccc1 (stereo not given)	inactive
CCOP(=S)(OCC)SCSc1cc(Cl)ccc1Cl	inactive
CCOC(C(=O)OCCN(C)C)(c1ccccc1)c1ccccc1	inactive
OCCSSCCO	inactive
C[N+](C)(C)CCOC(=O)C(O)(c1ccccc1)c1ccccc1	inactive
CC(C)CCON=O	inactive
O=C(O)C(Cl)(Cl)Br	inactive
O=C(NC(=O)c1cc(F)c(F)cc1Cl)Nc1cc(F)ccc1N1CCC(C(=O)O)CC1	inactive
CCc1cnc(C2=NC(C)(C(C)C)C(=O)N2)c(C(=O)O)c1 (stereo not given)	inactive
NNCCO	inactive
CN(C)C(=O)Nc1cccc(OC(=O)NC(C)(C)C)c1	inactive
O=C=NC1CCCCC1	inactive
CN(C)N	inactive
c1ccc2sc(SNC3CCCCC3)nc2c1	inactive

SMILES	Potency
CC(C)C1(C)N=C(c2ncccc2C(=O)O)NC1=O (stereo not given)	inactive
CCCSP(=S)(OCC)Oc1ccc(SC)cc1 (stereo not given)	inactive
CCCCCBr	inactive
Nc1ccccc1C(=O)OCCc1ccccc1	inactive
O=S(=O)(Cl)Cl	inactive
Nc1cc(Cl)cc(C(=O)O)c1Cl	inactive
CCOP(=S)(OCC)Oc1ccc(S(C)=O)cc1 (stereo not given)	inactive
N#CC1(N=NC2(C#N)CCCCC2)CCCCC1	inactive
Nc1ccccc1C(=O)OCC(O)CO (stereo not given)	inactive
CON(C)C(=O)Nc1ccc(Cl)cc1	inactive
CCCCC(CC)CO[N+](=O)[O-] (stereo not given)	inactive
O=C(N[C@H]1CN2CCC1CC2)c1ccc2c(c1)OCCO2	inactive
CCOC(=O)NC(O)C(Cl)(Cl)Cl (stereo not given)	inactive
Nc1cccc2ccccc12	inactive
C1CS1	inactive
CCCN(CCC)C(=O)Cc1c(-c2ccc(Cl)cc2)nc2ccc(Cl)cn12	inactive
COc1cc(C[C@@H](C)N)c(OC)cc1Br	inactive
CCCN(CCOc1c(Cl)cc(Cl)cc1Cl)C(=O)n1ccnc1	inactive
Cc1ccccc1	inactive
COCc1cnc(C2=NC(C)(C(C)C)C(=O)N2)c(C(=O)O)c1 (stereo not given)	inactive
